# The entries come from a sample that favours the strongest signals as a whole.
# B1: LecB PA7 (Pseudomonas aeruginosa) (protein)
# chain: MATQGVFTLPANTRFGVTAFANSSATQTVKVLVNNETAATFTGQSTNNAVIGSQVLNSGGGGKVQIQVSVNGRSSDLVSAQVILANELNVALVGSEDSTDNDYNDAVVVINWPLG
# Legend:
# Experiment in all cases: glycan array binding signal (z-score within array); higher = stronger binding
# Details in all cases: glycan notation: IUPAC condensed, linker removed
# Fuc(a1-2)Gal(b1-4)Glc6S = target: Fuc(a1-2)Gal(b1-4)Glc6S
# Outline: (§1)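 From the Consortium for Functional Glycomics database, 3228 arrays were curated, keeping only those whose protein sequence was available. Binding is given as a within-array Z-score averaged across arrays sharing a protein sequence and across linkers. Negative Z-scores can be read as non-binding.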
# [1] = target: Fuc(a1-2)Gal(b1-4)GlcNAc(b1-3)Gal(b1-4)GlcNAc
# Outline: as §1
# [2] = target: Fuc(a1-2)Gal(b1-4)GlcNAc(b1-3)Gal(b1-4)GlcNAc(b1-2)Man(a1-3)[Fuc(a1-2)Gal(b1-4)GlcNAc(b1-3)Gal(b1-4)GlcNAc(b1-2)Man(a1-6)]Man(b1-4)GlcNAc(b1-4)GlcNAc
# Outline: as §1
# [3] = target: Fuc(a1-2)Gal(b1-4)GlcNAc(b1-3)Gal(b1-4)GlcNAc(b1-3)Gal(b1-4)GlcNAc
# Outline: as §1
# [4] = target: Fuc(a1-2)Gal(b1-4)GlcNAc(b1-3)GalNAc
# Outline: as §1
# [5] = target: Fuc(a1-2)Gal(b1-4)GlcNAc(b1-6)GalNAc
# Outline: as §1
# [6] = target: Fuc(a1-2)Gal(b1-4)[Fuc(a1-3)]GlcNAc(b1-2)Man(a1-3)[Fuc(a1-2)Gal(b1-4)[Fuc(a1-3)]GlcNAc(b1-2)Man(a1-6)]Man(b1-4)GlcNAc(b1-4)[Fuc(a1-6)]GlcNAc
# Outline: as §1
# [7] = target: Fuc(a1-2)Gal(b1-4)[Fuc(a1-3)]GlcNAc(b1-2)[Fuc(a1-2)Gal(b1-4)[Fuc(a1-3)]GlcNAc(b1-4)]Man(a1-3)[Fuc(a1-2)Gal(b1-4)[Fuc(a1-3)]GlcNAc(b1-2)Man(a1-6)]Man(b1-4)GlcNAc(b1-4)GlcNAc
# Outline: as §1
# [8] = target: Fuc(a1-2)Gal(b1-4)[Fuc(a1-3)]GlcNAc(b1-3)Gal(b1-4)[Fuc(a1-3)]GlcNAc
# Outline: as §1
# [9] = target: Fuc(a1-2)Gal(b1-4)[Fuc(a1-3)]GlcNAc(b1-3)Gal(b1-4)[Fuc(a1-3)]GlcNAc(b1-3)Gal(b1-4)[Fuc(a1-3)]GlcNAc
# Outline: as §1
# [10] = target: Fuc(a1-2)[Gal(a1-3)]Gal(b1-3)GalNAc(b1-3)Gal(a1-4)Gal(b1-4)Glc
# Outline: as §1
# [11] = target: Fuc(a1-2)[Gal(a1-3)]Gal(b1-3)GlcNAc(b1-2)Man(a1-3)[Fuc(a1-2)[Gal(a1-3)]Gal(b1-3)GlcNAc(b1-2)Man(a1-6)]Man(b1-4)GlcNAc(b1-4)[Fuc(a1-6)]GlcNAc
# Outline: as §1
# [12] = target: Fuc(a1-2)[Gal(a1-3)]Gal(b1-4)[Fuc(a1-3)]GlcNAc(b1-3)GalNAc
# Outline: as §1
# [13] = target: Fuc(a1-2)[GalNAc(a1-3)]Gal(b1-4)GlcNAc(b1-3)Gal(b1-4)GlcNAc(b1-3)Gal(b1-4)GlcNAc
# Outline: as §1
# [14] = target: Fuc(a1-2)[GalNAc(a1-4)]Gal(b1-4)GlcNAc
# Outline: as §1
# [15] = target: Fuc(a1-3)[Gal(b1-4)]GlcNAc(b1-3)Gal(b1-4)[Fuc(a1-3)]GlcNAc(b1-3)Gal(b1-4)[Fuc(a1-3)]GlcNAc
# Outline: as §1
# Gal(b1-3)GalNAc = target: Gal(b1-3)GalNAc
# Outline: as §1
# [16] = target: Gal(b1-3)GlcNAc(a1-3)Gal(b1-4)GlcNAc
# Outline: as §1
# [17] = target: Gal(b1-3)GlcNAc(b1-3)Gal(b1-4)[Fuc(a1-3)]GlcNAc
# Outline: as §1
# [18] = target: Gal(b1-3)GlcNAc(b1-3)GalNAc
# Outline: as §1
# [19] = target: Gal(b1-3)GlcNAc(b1-6)[Gal(b1-3)]GalNAc
# Outline: as §1
# [20] = target: Gal(b1-3)[Fuc(a1-4)]GlcNAc(b1-3)Gal(b1-3)[Fuc(a1-4)]GlcNAc
# Outline: as §1
# [21] = target: Gal(b1-3)[Fuc(a1-4)]GlcNAc(b1-3)Gal(b1-4)[Fuc(a1-3)]GlcNAc
# Outline: as §1
# [22] = target: Gal(b1-3)[Neu5Ac(a2-6)]GalNAc
# Outline: as §1
# [23] = target: Gal(b1-4)GalNAc(b1-3)[Fuc(a1-2)]Gal(b1-4)GlcNAc
# Outline: as §1
# Gal(b1-4)Glc = target: Gal(b1-4)Glc
# Outline: as §1
# Gal(b1-4)GlcNAc(b1-2)Man = target: Gal(b1-4)GlcNAc(b1-2)Man
# Outline: as §1
# [24] = target: Gal(b1-4)GlcNAc(b1-3)Gal(b1-4)GlcNAc(b1-3)[Gal(b1-4)GlcNAc(b1-3)Gal(b1-4)GlcNAc(b1-6)]GalNAc
# Outline: as §1
# [25] = target: Gal(b1-4)GlcNAc(b1-3)Gal(b1-4)[Fuc(a1-3)]GlcNAc(b1-3)Gal(b1-4)[Fuc(a1-3)]GlcNAc
# Outline: as §1
# Gal4S(b1-4)GlcNAc = target: Gal4S(b1-4)GlcNAc
# Outline: as §1
binder,measurement,setting,value
B1,glycan array binding signal (z-score),Fuc(a1-2)Gal(b1-4)Glc6S,1.89
same,glycan array binding signal (z-score),[1],3.5
same,glycan array binding signal (z-score),[2],10.1
same,glycan array binding signal (z-score),[3],3.71
same,glycan array binding signal (z-score),[4],0.923
same,glycan array binding signal (z-score),[5],0.819
same,glycan array binding signal (z-score),[6],5.18
same,glycan array binding signal (z-score),[7],-0.08
same,glycan array binding signal (z-score),[8],4.93
same,glycan array binding signal (z-score),[9],4.08
same,glycan array binding signal (z-score),[10],-0.43
same,glycan array binding signal (z-score),[11],0.145
same,glycan array binding signal (z-score),[12],0.197
same,glycan array binding signal (z-score),[13],-0.381
same,glycan array binding signal (z-score),[14],1.57
same,glycan array binding signal (z-score),[15],3.54
same,glycan array binding signal (z-score),Gal(b1-3)GalNAc,-0.403
same,glycan array binding signal (z-score),[16],-0.51
same,glycan array binding signal (z-score),[17],1.8
same,glycan array binding signal (z-score),[18],-0.499
same,glycan array binding signal (z-score),[19],-0.412
same,glycan array binding signal (z-score),[20],3.31
same,glycan array binding signal (z-score),[21],3.44
same,glycan array binding signal (z-score),[22],-0.511
same,glycan array binding signal (z-score),[23],-0.478
same,glycan array binding signal (z-score),Gal(b1-4)Glc,-0.502
same,glycan array binding signal (z-score),Gal(b1-4)GlcNAc(b1-2)Man,-0.495
same,glycan array binding signal (z-score),[24],-0.495
same,glycan array binding signal (z-score),[25],2.05
same,glycan array binding signal (z-score),Gal4S(b1-4)GlcNAc,-0.478

# From the supplement of paper PMC8728848
